# tim23-1 inh = tim23-1 yeast growth inhibition; 330,000 tested, 1.3% active; S. cerevisiae tim23-1 growth, BacTiter-Glo luminescence, 24 h; inhibition, % at 20 µM; AID 463212;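 active = growth inhibition of the mutant yeast at or above 50%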;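 also: temperature-sensitive mutant grown at 25 °C; plate controls were DMSO-treated mutant yeast for no effect and medium wells lacking yeast for full effect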
# Beta2AR agonist = activates human beta-2 adrenergic receptor causing internalization | P07550 | Am2.2-beta2AR cells, FAP receptor internalization, flow cytometry | response, % (concentration not given with the values) | 340,000 tested, 0.43% active | AID 504454;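 active = response above a set limit, near 3 SD of response in nonfluorescent compounds, cut at about 42% in these data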
# Target sequence (P07550 whole entry, looked up): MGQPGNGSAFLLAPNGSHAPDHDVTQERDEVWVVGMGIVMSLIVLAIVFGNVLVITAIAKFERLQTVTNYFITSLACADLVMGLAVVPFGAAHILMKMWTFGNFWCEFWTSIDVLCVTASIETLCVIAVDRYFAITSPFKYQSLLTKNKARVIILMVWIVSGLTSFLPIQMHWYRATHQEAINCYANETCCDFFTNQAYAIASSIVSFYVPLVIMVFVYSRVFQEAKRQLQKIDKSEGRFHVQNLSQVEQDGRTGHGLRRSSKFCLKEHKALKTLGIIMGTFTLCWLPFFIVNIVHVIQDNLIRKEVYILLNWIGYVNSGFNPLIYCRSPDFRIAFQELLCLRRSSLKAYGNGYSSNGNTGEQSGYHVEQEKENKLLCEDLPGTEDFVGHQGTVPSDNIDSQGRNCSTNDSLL
# PfHsp90 yeast 2 = growth inhibition of yeast expressing Plasmodium Hsp90 | S. cerevisiae expressing PfHsp90, BacTiter-Glo ATP, 48 h; yeast lacking PDR1 and PDR3 efflux regulators | 310,000 tested, 0.32% active | AID 504621 | inhibition, % at 9.4 µM;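 active = every replicate shows inhibition above about 80%, whatever the replicate mean, limit read from the data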;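 also: 0% = DMSO neutral controls and 100% = 20 µM radicicol positive controls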
# TIM10 inh = TIM10 yeast growth inhibition | S. cerevisiae TIM10 strain growth, BacTiter-Glo luminescence, 24 h | inhibition, % at 10 µM | 330,000 tested, 1.4% active;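 active = inhibition of 40% or more at the single tested concentration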;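 also: wild-type TIM10 isogenic control strain grown at permissive 25 °C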
# tim10-1 inh = tim10-1 yeast growth inhibition; S. cerevisiae tim10-1 ts strain growth, BacTiter-Glo, 24 h; inhibition, % at 20 µM; AID 463190; 330,000 tested, 2.2% active;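 active = inhibition of at least 40%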;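 also: mutant grown at 25 °C; 0% = DMSO wells with yeast and 100% = wells holding no yeast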
# TIM10 conf = TIM10 yeast growth inhibition, confirmed; S. cerevisiae tim10 strain growth, BacTiter-Glo luminescence, 24 h; shares compounds with TIM10 inh; inhibition, % at 10 µM; 4,600 tested, 63% active;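 active = inhibition of yeast growth at or above a set limit in either of two replicates at 10 µM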;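 also: this counterscreen used the strain with wild-type TIM10; 0% = yeast with DMSO and 100% = medium wells lacking yeast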
# tim23-1 confirm = tim23-1 yeast growth inhibition, confirmed | shares compounds with tim23-1 inh | inhibition, % at 20 µM | S. cerevisiae tim23-1 growth, BacTiter-Glo luminescence, 24 h | AID 463218 | 4,400 tested, 83% active;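 active = inhibition above about 39% in either of two replicate wells at 20 µM, limit read from the data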;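 also: temperature-sensitive tim23-1 mutant grown at 25 °C; 0% = DMSO wells with yeast and 100% = medium wells without yeast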
# Starred values were filed as active, the others as inactive; . = no result shown. An excerpt weighted towards active compounds, which were near 3.8% of everything screened.
SMILES,tim23-1 inh,Beta2AR agonist,PfHsp90 yeast 2,TIM10 inh,tim10-1 inh,TIM10 conf,tim23-1 confirm
O=C(NC(=S)NC1CCCCCCCCCCC1)c1cccnc1,11.5,0.1,.,-36.9,6.8,.,.
O=C(NC1CCCCC1)c1c(O)nc2sccn2c1=O,67.2*,11.0,.,4.7,14.7,.,47.4*
COc1ccc(/C=C2\CCc3ccccc3C2=O)cc1OC,37.8,-1.1,-20.0,19.1,32.9,.,.
CC(NC(=O)c1ccc(OC2CCN(Cc3ccccn3)CC2)cc1)c1nccs1 (centres undefined),5.4,-10.1,-5.4,1.2,9.0,.,.
N#C/C(=C\c1ccc(N2CCOCC2)o1)c1nc2ccccc2[nH]1,53.9*,-35.5,8.4,41.6*,35.9,31.2*,73.8*
CCNc1nc(N)nc(-c2cc(Cl)ccc2O)n1,55.9*,4.8,52.3,50.5*,34.1,-9.1,37.2
CCc1ccc([C@@H]2CC=C(C(=O)O)[C@H](c3ccc(C)cc3)N2S(=O)(=O)c2ccc(C)cc2)cc1,43.1,4.6,-1.4,12.5,20.2,.,.
COc1ccccc1CNC(=O)c1c(N)n(CCCN2CCOCC2)c2nc3ccccc3nc12,.,26.1,15.1,.,.,.,.
CCCc1nc2ccccc2n1CCOc1ccccc1,21.6,-5.6,-28.3,14.1,35.4,.,.
COc1cccc(/C=N/Nc2ncnc3scc(-c4ccccc4)c23)c1O,59.0*,16.1,100.1*,54.5*,11.2,67.1*,59.7*
CCNCc1ccccc1OCc1ccccc1,3.1,-3.8,-3.3,12.6,11.9,.,.
Cc1ccc(/C(N)=N/OC(=O)c2ccc(C)cc2Cl)cc1,80.2*,0.8,11.5,82.2*,23.4,88.6*,23.5
CC(=O)Oc1ccc2ccc3ccc(C(C)=O)cc3c2c1,.,8.9,-27.7,.,.,.,.
CN(CC(=O)Nc1ccc(Cl)c(Cl)c1)C1CCCCC1,13.9,10.6,5.0,3.4,20.0,.,.
O=C1NCC(Nc2ccccc2Cl)C(=O)N1 (centres undefined),.,5.3,-14.9,.,.,.,.
Cc1ccc(C(=O)/C=C/c2ccccc2[N+](=O)[O-])cc1,59.0*,62.5*,11.8,49.7*,29.8,38.1*,62.0*
O=Cc1cn(-c2ccccc2)nc1-c1ccncc1,55.7*,-10.8,.,46.7*,23.3,38.5*,46.8*
N/C(=N\OC(=O)c1ccc(Cl)cc1Cl)c1ccc(Cl)cc1,82.3*,9.3,5.7,78.9*,34.3,84.7*,66.7*
Brc1ccc2ncnc(Nc3cccc4ccccc34)c2c1,72.6*,-4.6,-42.9,41.4*,28.3,28.7,47.4*
Cc1ccc(CNS(=O)(=O)c2ccc3c(c2)OCCO3)cc1,55.5*,6.6,25.3,41.3*,38.4,41.5*,46.2*
Nc1nc(-c2ccccc2)ns1,.,-5.2,-6.8,.,.,.,.
N/C(=N\OC(=O)c1ccc(F)cc1)c1nonc1N,14.0,3.6,-1.5,1.6,22.8,.,.
NS(=O)(=O)c1ccc(CNS(=O)(=O)c2ccc3c(c2)OCCO3)cc1,1.8,0.7,-9.2,5.8,-7.2,.,.
Oc1ccccc1N=Nc1nc(-c2ccccc2)c(-c2ccccc2)[nH]1,52.8*,13.3,106.4*,56.0*,25.7,57.2*,62.2*
CCOC(=O)c1c(C)[nH]c(C(=O)COC(=O)COc2ccccc2C=O)c1C,53.7*,-5.9,-20.1,53.3*,23.0,51.1*,62.3*
NC1=C(Br)C(=O)c2ccccc2C1=O,55.9*,10.7,-7.3,32.7,24.6,.,51.7*
COc1cc(C(=O)ON=C2C3CC4CC(C3)CC2C4)cc(OC)c1OC,50.4*,15.2,-24.0,81.8*,19.3,83.5*,59.6*
Cc1cc(N2CCCC2)nc(N2C3CCC2CC(O)(c2ccc(F)cc2)C3)n1 (centres undefined),3.0,.,.,11.6,0.1,.,.
O=c1c2c3c(sc2ncn1/N=C/c1ccc(Br)o1)CCCC3,51.4*,-5.4,-14.5,43.6*,37.0,46.4*,54.0*
COc1cc(C(=S)N2CCOCC2)cc(OC)c1OC(=O)c1ccccc1[N+](=O)[O-],21.6,0.2,-0.8,12.3,22.3,.,.

# Screens (PubChem BioAssay)
